Here are results for 107 compounds from ChEMBL document CHEMBL3988442, “University of Dundee, Small-Polar-MMV Screening Library” (2021).

The campaign covered roughly 48,000 compounds. About 13,000 (27%) showed an effect of 50% or more. Some of the results follow.

In the experiment the test system is Wolbachia pipientis. Kind of experiment: Anti-Wolbachia Cell-Based Screen. The note with it: 5 µM. It counts as functional. The arrangement: scale not given: in the data most compounds retested in dose-response had high values.
As for `Cc1cnn(CC2CCCCN2C(=O)c2ccc3[nH]nnc3c2)c1` (configuration not stated), the “Percent Effect” value was -1.412%.
`CC(C)c1noc(C[S+]([O-])CC(=O)Nc2cc(F)ccc2F)n1` (configuration not stated): the “Percent Effect” value worked out at -11.5%.
With `CNS(=O)(=O)c1ccc(CNC(=O)c2cc(-c3ccccn3)no2)cc1`, the “Percent Effect” value is -10.88%.
Take `Cc1nn(C)c2nc3c(c(C(=O)/N=c4\[nH]nc(C(C)C)s4)c12)CCC3`: the “Percent Effect” value worked out at 112.1%.
As for `CC(C)Cn1cc(NC(=O)NCC2CCN(c3ccccc3)C2)cn1` (configuration not stated), the “Percent Effect” value is listed as -4.161%.
As to `CCc1nc(C)ncc1C(=O)N1CCCC(n2nc(C)nc2C)C1` (configuration not stated), the “Percent Effect” value was -5.056%.
In the case of `Fc1ccc(Cn2ncc3c2CN(c2ncccn2)C3)cc1`, the “Percent Effect” value is recorded as -12.4%.
Turning to `CS(=O)(=O)N1CCC(CSc2ccccc2)C1` (configuration not stated), the “Percent Effect” value is given as 7.413%.
In the case of `CCN1CCC(CNCc2cc(OC)ccc2OC)C1` (configuration not stated) it was 4.75%; in that of `O=C(c1ccccn1)N1C[C@@H]2CC[C@H](C1)N(C(=O)CCC(F)(F)F)C2`, -20.57%; in that of `COc1c(CNCc2ccc(Cn3ccnc3)cc2)c(C)nn1C`, 103%.
In the case of `Cc1cc2[nH]cc(C(=O)N3CCCCC3c3ccc(F)cc3)c(=O)n2n1` (configuration not stated), the “Percent Effect” value is reported as -0.32%.
On to `c1ccc(CCN2CCN(C3CCOC4(CCOCC4)C3)CC2)cc1` (configuration not stated), for which the “Percent Effect” value is 96.21%.
As for `O=C(c1ccc[nH]1)N1CCOCC2(C1)CN(c1ccccc1)C(=O)CO2` (configuration not stated), the “Percent Effect” value stood at 99.07%.
With `O=C(N[C@H]1CC[C@H](O)CC1)c1ccc2nc(-c3ccc(F)cc3)cn2c1`, the “Percent Effect” value was -4.798%.
For `CC(=O)N1CCOC[C@H](OCC(=O)N(C)C)C1` the value was -10.39%.
With `CC(C)c1nncn1CCNC(=O)c1c(O)cc(F)cc1F`, the “Percent Effect” value is recorded as 158.6%.
Take `COCCN1CC[C@@H]2OC[C@H](C(=O)N(C)Cc3ccccn3)C[C@@H]2C1`: the “Percent Effect” value is 115.4%.
In the case of `CCC(CC)C(=O)NCCc1ccn(-c2ccccc2)n1` it was 133.4%.
On to `CC(C)C(=O)N(C)Cc1nnc2n1CCCCC2`, for which the “Percent Effect” value was 6.475%.
Consider `CC(NC(=O)CCCc1ccc(Cl)cc1)c1nnn[nH]1` (configuration not stated), for which the “Percent Effect” value is given as -9.693%.
As for `CC(=O)N1N=C(c2ccco2)OC1C(=O)N(C)CCc1ccccc1` (configuration not stated), the “Percent Effect” value was determined as 108.8%.
In the case of `COCCN(Cc1ccc(F)cc1C#N)CC(F)(F)F`, the “Percent Effect” value is -22.68%.
For `COc1ccc(CN(C(=O)C2CCCO2)c2ccncc2)cc1` (configuration not stated), the “Percent Effect” value is -15.48%.
In the case of `CCN1CCO[C@@H]2CN(C(=O)c3cocn3)C[C@@H]2C1.O=C(O)C(F)(F)F` it was -9.016%; in that of `Cc1cc(NC(=O)NCc2ccc(S(=O)(=O)N3CCCC3)s2)no1`, -7.015%; in that of `COc1cccc2c1N(Cc1nc(C3CC3)no1)CCC2`, -12.66%.
Consider `CCn1nc(C(C)C)cc1C(=O)N1CC(OCc2ccccc2F)C1`, for which the “Percent Effect” value was -12.74%.
Consider `O=C(c1ccc(SC(F)(F)F)cc1)N1CCOCC1c1ncon1` (configuration not stated), for which the “Percent Effect” value is -6.89%.
Turning to `CCN1CCN(C2CCN(Cc3nc(-c4ccoc4)no3)CC2)C1=O`, the “Percent Effect” value is listed as -10.87%.
Take `O=C(NCc1cc(O)ncn1)C1CCOc2ccccc2C1` (configuration not stated): the “Percent Effect” value is recorded as 8.885%.
In the case of `COCCN(Cc1sccc1C)c1nc(C)nc2sccc12` it was -3.328%; in that of `N#Cc1cccc(N2CCCC3(CN(C(=O)NC4CC4)CCO3)C2)c1` (configuration not stated), 4.321%; in that of `CCc1nccn1C1CCCN(C(=O)c2ccc(N(C)C)nn2)C1` (configuration not stated), 8.431%.
Turning to `Cc1cnn(CC2CCCCN2c2ncnc3ccccc23)c1` (configuration not stated), the “Percent Effect” value is recorded as -9.464%.
As to `COc1ccc(CCN2CCCC(CN(C)Cc3ccc(C)o3)C2)cc1` (configuration not stated), the “Percent Effect” value is given as -2.586%.
As to `c1ccc(CCCC2CN(Cc3ncc[nH]3)CCO2)cc1` (configuration not stated), the “Percent Effect” value turned out to be 98.97%.
For `CC(C1CCN(Cc2cnn(C)c2C2CC2)CC1)N1CCCC1` (configuration not stated) the value was 22.88%.
As to `CC(C)c1nc(-c2ccc(=O)[nH]n2)n(-c2ccc3c(c2)OCO3)n1`, the “Percent Effect” value was -26.15%.
For the compound `CC(C)NC(=O)c1cc(-c2ccc(S(C)(=O)=O)cc2)nc2c1cnn2C`, the “Percent Effect” value is 95.41%.
`CC(=O)c1sc2nc3c(c(C(F)(F)F)c2c1N)CN(C(C)=O)CC3`: the “Percent Effect” value was -4.263%.
As to `CC(OCC1CC1)C(=O)N1CCCN(c2nc3ccccc3[nH]2)CC1` (configuration not stated), the “Percent Effect” value was 2.156%.
Consider `CCN(Cc1nc2c(cnn2C)c(=O)[nH]1)Cc1cccs1`, for which the “Percent Effect” value is given as 17.21%.
As for `Cc1ccc2c(C(=O)N(C)C)cc(-c3cnn(CCO)c3)nc2c1C`, the “Percent Effect” value was 115.7%.
For `Cc1cc(CN2CC[C@H]3[C@H]2CCN3S(C)(=O)=O)oc1C.O=C(O)C(F)(F)F`, the “Percent Effect” value is -17.79%.
On to `COC(=O)NCC(=O)N1CCC(Oc2cccc(C)c2)CC1`, for which the “Percent Effect” value was -5.707%.
As to `COCCN1CCN(CC(=O)NC2(C#N)CCCC2)CC1C` (configuration not stated), the “Percent Effect” value is 16.28%.
`CC(C)NC(=O)CC1COC2(CCN(Cc3ccco3)CC2)C1` (configuration not stated): the “Percent Effect” value was 109.8%.
In the case of `COCCN1CCC(CN(C)c2ncnc3c2c(C)nn3C)C1` (configuration not stated) it was -22.39%.
Regarding `CN(C)C(=O)C1(CCCc2ccncc2)CCCN1` (configuration not stated), the “Percent Effect” value turned out to be -8.359%.
For `Cc1nc[nH]c1CN(C)CC1CCCN(CCc2ccc(Cl)cc2)C1` (configuration not stated), the “Percent Effect” value is listed as -5.725%.
Take `Cc1csc(C(Cc2ccsc2)NC(=O)Cn2cccnc2=O)n1` (configuration not stated): the “Percent Effect” value turned out to be 109.1%.
For `COCc1nc2cc(NCc3ncc[nH]3)ccc2o1`, the “Percent Effect” value is given as 3.493%.
As to `Cc1n[nH]c(C)c1CC(=O)N1CCC2(CC1)CN(C)CCN2C`, the “Percent Effect” value worked out at -2.947%.
In the case of `Cc1nn(C)cc1-c1cncn1CCN(C)C1CCCC1.Cl` it was 82.1%; in that of `O=C(Cc1ccco1)N1C[C@H]2CCC[C@@]2(COCc2cccnc2)C1`, -4.256%; in that of `O=C(O)C(F)(F)F.O=C(O)C(F)(F)F.O=C1CC(c2ccncc2)C2(CCN(CC3CC3)CC2)N1` (configuration not stated), 90.78%.
As for `CC(Cn1ccnc1)NC(=O)N1CCN(Cc2cccnc2)CC1` (configuration not stated), the “Percent Effect” value is recorded as -2.682%.
For `CCn1cc(CN2CCCN(C(=O)c3cccn3C)CC2)cn1` the value was 145.7%; for `CCc1nn(C)c(Cl)c1CN1C[C@@H](NC(=O)N(C)C)[C@H](C(C)C)C1`, 3.461%; for `COCCC(=O)N1CCCC(c2nc(O)cc(-c3ccncc3)n2)C1` (configuration not stated), 119.6%.
For `CS(=O)(=O)NC[C@H]1OC[C@@H]2CCN(C(=O)c3cccnc3)C[C@@H]21` the value was -2.955%; for `N#Cc1cc(F)c(NCc2ccc(F)cc2)c(F)c1`, 53.8%; for `CCCc1nc(C)cc(N2CCC3(CCC(=O)N(CCOC)C3)CC2)n1`, 0.7545%.
With `COc1cccc(CN2CCC3(COCc4cnc(N(C)C)nc43)C2)c1.O=C(O)C(F)(F)F` (configuration not stated), the “Percent Effect” value is recorded as -4.622%.
In the case of `CCOCC1CN(Cc2ccoc2)Cc2nn(CC3CC3)cc21.O=C(O)C(F)(F)F` (configuration not stated) it was -8.348%; in that of `Cc1cc(C(=O)N(C)Cc2cnn(C)c2)c(NC(=O)C(C)(C)C)s1`, -6.693%.
Regarding `CCC(=O)Nc1cccc(OCC(=O)N[C@@H]2C[C@H]3CC[C@@H]2C3)c1`, the “Percent Effect” value is given as 110%.
For `O=C1COC2(CCN(C(=O)c3cnccn3)CC2)CN1CC1CC1` the value was -3.882%; for `O=C(NCCNC(=O)C1CC1)c1cnc(-c2ccccc2)nc1`, 15.61%; for `O=C(Cc1cccs1)N1CCOC(c2cccc(O)c2)C1` (configuration not stated), -7.888%.
In the case of `CC1c2ncc(COc3cccnc3)n2CCN1Cc1ccco1` (configuration not stated) it was 103.4%; in that of `Cc1nnc([C@H]2C[C@H]3OCC[C@H]3N(S(=O)(=O)N(C)C)C2)o1`, -11.67%; in that of `CN1CC2(CCN(Cc3cc(Cl)ccc3OCC(=O)O)CC2)OC1=O`, -19.61%.
On to `Cc1nc(-c2cccc(N3CCC(N[C@@H]4CCOC4)CC3)c2)cs1`, for which the “Percent Effect” value turned out to be 61.49%.
In the case of `O=C(NCC1CC1)N1CCN(Cc2ccc3c(c2)OCCO3)CC1`, the “Percent Effect” value was 1.258%.
`CCCN1CC[C@@H]2[C@@H](CO[C@H]2CNC(=O)c2nccn2C)C1.O=C(O)C(F)(F)F`: the “Percent Effect” value is -3.77%.
With `Cn1cc(CN2CCn3cc(CNC(=O)C4CCC4)nc3C2)cn1.O=C(O)C(F)(F)F`, the “Percent Effect” value is 18.03%.
In the case of `Cc1ccccc1CC(C)(C)NC(=O)CCOc1cccc(C(N)=O)c1`, the “Percent Effect” value is -6.35%.
Regarding `CC(=O)N1CCn2c(-c3cccc(F)c3)cnc2C12CCNCC2.O=C(O)C(F)(F)F`, the “Percent Effect” value is 7.148%.
In the case of `Cl.NC1CCN(C(=O)c2c(F)cccc2Br)CC1` it was 2.266%; in that of `COc1ccc(CC(=O)N2CC(=O)NCC(C)(C)C2)cc1`, 81.26%; in that of `COC1CCN(C(=O)Nc2ccccc2)CC(=O)N(C)c2ccccc21` (configuration not stated), 112.2%.
Consider `CCOC(=O)C1CC2(CCCCC2)N2CCC(=O)N12` (configuration not stated), for which the “Percent Effect” value came out at 121.9%.
For `O=C(c1cc(F)cc(F)c1)N1CCC(O)(C(F)(F)F)CC1`, the “Percent Effect” value is reported as 87.26%.
With `CCN1CCN(C(=O)c2ccnc(N(C)C)c2)CC1`, the “Percent Effect” value was -10.63%.
Turning to `COCC(=O)NCc1cnc(C)nc1-c1cn(C)c2ccc(OC)cc12`, the “Percent Effect” value turned out to be 67.07%.
In the case of `COCC1COCCC12CCN(S(=O)(=O)c1cccnc1)CC2.O=C(O)C(F)(F)F` (configuration not stated), the “Percent Effect” value is 117.9%.
As for `COCc1nc(CNC(=O)C(C)n2ccnc2C(C)C)no1` (configuration not stated), the “Percent Effect” value is -16.22%.
As to `CC(=O)N[C@@H]1CN(C(=O)c2cc3sccc3[nH]2)C[C@H]1c1ccc(C)o1`, the “Percent Effect” value was 26.08%.
In the case of `CCOC(=O)CC(C)Nc1nc(C(C)(C)C)nc2c1cnn2C` (configuration not stated), the “Percent Effect” value is reported as -7.754%.
For `CCOC(=O)N1CCN(C(=O)Cc2c(C)nc(C)[nH]c2=O)CC1` the value was -14.69%; for `N#Cc1ccccc1CN1CCC(c2nccn2CC2CCC2)CC1`, 43.99%.
As to `O=C(Nc1ccccc1)N1C[C@@H]2OCCN(C(=O)c3ccco3)[C@@H]2C1`, the “Percent Effect” value is on record as 7.532%.
`Cc1ccc(S(N)(=O)=O)cc1C(=O)NC1CCCN(C)C1` (configuration not stated): the “Percent Effect” value is 108%.
With `CCc1ccc2nc(C)cc(C(=O)NC3CCC(=O)N(C)C3)c2c1` (configuration not stated), the “Percent Effect” value is given as -60.56%.
Regarding `CNC(=O)C1CCN(C(=O)c2coc(COc3ccc(OC)cc3)n2)C1` (configuration not stated), the “Percent Effect” value is listed as -10.95%.
For the compound `COc1cc(CCC(=O)NCC2CCCN2C)ccc1OCC(F)(F)F` (configuration not stated), the “Percent Effect” value is -0.8695%.
`CNS(=O)(=O)Cc1cccc(CNCc2ccsc2)c1`: the “Percent Effect” value is -11.11%.
Consider `NC(=O)CN1CC2(CCC1=O)CCN(Cc1ccc(Cl)c(F)c1)CC2`, for which the “Percent Effect” value turned out to be 13.87%.
For `O=C(NC1CCCc2nc(N3CCCCC3)ncc21)C1CCCC1` (configuration not stated) the value was 90.75%; for `CC1CCN(C(=O)C2(Cc3cc(C4CCOC4)no3)CCNCC2)CC1.Cl` (configuration not stated), 189.1%; for `CCc1[nH]c2c(CNC(=O)C3CCC(=O)NC3)cc(C)cc2c1C` (configuration not stated), -3.367%.
Turning to `O=c1[nH]cnc2c1CCN(S(=O)(=O)c1cccc(OC(F)(F)F)c1)C2`, the “Percent Effect” value is given as 122.9%.
For the compound `COCCN1CCC2(CC1)CC(c1cccnc1)CO2.O=C(O)C(F)(F)F` (configuration not stated), the “Percent Effect” value was 117.3%.
`Cc1ccc(CNCC2CCc3nnc(C(C)C)n3C2)s1` (configuration not stated): the “Percent Effect” value is recorded as -11.01%.
For `CN(C)C(=O)c1cc2c(nc1NCC1CC1)CCNCC2` the value was 103.6%.
